Laboratory results reported in PubChem BioAssay (EPA / NIEHS).
The source made the active and inactive calls. The calls were made as follows: active = hit-call score of the fitted dose curve at least 0.9, where 1 is the maximum; inactive = score below 0.9.

assay: ATG_TCF_b_cat_CIS: Attagene CIS-FACTORIAL HepG2 Assay for human T-Cell-Factor with beta-catenin (TCF/b-cat) (AID 2282965); settings: HepG2 TCF/beta-catenin cis-reporter transcription, actives raise or lower the signal
Procedure: ATG_CIS is a cell-based, multiplexed-readout assay that uses HepG2, a human liver cell line, with measurements taken at 24 hours after chemical dosing in a 24-well plate.ATG_TCF_b_cat_CIS is one of 52 assay component(s) measured or calculated from the ATG_CIS assay. It is designed to make measurements of mRNA induction, a form of inducible reporter, as detected with fluorescence intensity signals by Reverse transcription polymerase chain reaction (RT-PCR) and Capillary electrophoresis technology.Data from the assay component ATG_TCF_b_cat_CIS was analyzed into 1 assay endpoint. This assay endpoint, ATG_TCF_b_cat_CIS, was analyzed with bidirectional fitting relative to DMSO as the negative control and baseline of activity. Using a type of inducible reporter, measures of mRNA for gain or loss-of-signal activity can be used to understand the reporter gene at the transcription factor-level as they relate to the gene TCF7 and TCF7L2 and LEF1 and TCF7L1. Furthermore, this assay endpoint can be referred to as a primary readout, because this assay has produced multiple assay endpoints where this one serves a reporter gene function. To generalize the intended target to other relatable targets, this assay endpoint is annotated to the dna binding intended target family, where the subfamily is HMG box protein.
Human liver HepG2 cells are transiently transfected with multiple reporter transcription units (MRTUs) in 6-well plates using FuGene 6 reagent (Roche; 3 ml FuGene/1 mg DNA). The MRTU constructs are regulated by a cis-regulating element (promoter). […] A major difference between the CIS and TRANS system is that in CIS activities of endogenous TFs are measured, whereas the TRANS assay evaluates changes in activities of exogenous, chimeric NR-Gal4 proteins. […] At the end of 24 hour incubation, total RNA was isolated using TriZol reagent (Invitrogen). The isolated RNA is then reverse-transcribed using oligo(dT) primer and Mo-MLV reverse transcriptase (Invitrogen) with DNAse I (Ambion) treatment for 30 min. The one-tenth of the produced cDNA was amplified by PCR using Taq DNA polymerase (Invitrogen) and two reporter sequence-specific primers. The PCR products were fluorescently labeled by primer extension with 6-arboxyfluorescein (6-FAM) 5'-labeled reporter sequence-specific primer (2 min at 95 C, 20 s at 68 C and 10 min at 72 C) and these products were digested with 5U of HpaI (New England Biolabs) for 2h at 37 C. The fragments were purified using Qiaquick PCR columns (Qiagen), analyzed on an ABI 3130xL genetic analyzer (Applied Biosystems) with peak positions identified by using a set of X-rhodamine (ROX)-labeled MapMarker1000 molecular weight standards (BioVentures). The raw capillary electrophoresis data was processed using Attagraph software (Attagene).

SMILES	outcome	AC50
O=c1[nH]c2ccccc2n1C1CCN(CCCC(c2ccc(F)cc2)c2ccc(F)cc2)CC1	inactive	
CC(C)(C)c1ccccc1O	inactive	
ClCCN1CCOCC1	inactive	
Oc1c(Br)cc(Br)cc1Br	inactive	
O=C1c2ccccc2C(=O)C1C(=O)C(c1ccccc1)c1ccc(Cl)cc1 (stereo not given)		12.2 µM (active)
ClCCCCl	inactive	
O=c1[nH]c(=O)n(Cl)c(=O)n1Cl	inactive	
CC(C)O.CC(C)O.OCCN(CCO)CCO.OCCN(CCO)CCO.[Ti]	inactive	
Oc1cccc(-c2ccccc2)c1	inactive	
CCOc1ccc(N)cc1	inactive	
[F][Sn]([c]1ccccc1)([c]1ccccc1)[c]1ccccc1	inactive	
CN(N=O)C(N)=O	inactive	
CCC(C)(C#N)N=NC(C)(C#N)CC (stereo not given)	inactive	
O=C(CCl)NCO	inactive	
CC(c1ccc(O)cc1)c1ccc(O)cc1	inactive	
BrCC(Br)c1ccccc1 (stereo not given)	inactive	
CCCCCCCCCCCCCl	inactive	
CCOC(=O)C(SP(=S)(OC)OC)c1ccccc1 (stereo not given)	inactive	
CCCCN(CCCC)C(=S)[S-].CCCCN(CCCC)C(=S)[S-].[Ni+2]	inactive	
CCOP(=O)(OCC)SCCSCC	inactive	

SMILES	outcome	AC50
C=CC(=O)[O][Sn]([CH2]CCC)([CH2]CCC)[CH2]CCC	inactive	
CC[N+](CC)(CC)CC	inactive	
COC(=O)c1cc(Oc2ccc(Cl)cc2Cl)ccc1[N+](=O)[O-]	inactive	
Cc1cccc(C)c1NC(=O)CN1CCCC1=O	inactive	
Cc1ccccc1OP(=O)(Oc1ccccc1C)Oc1ccccc1C	inactive	
COc1ccc([N+](=O)[O-])cc1O	inactive	
Cc1ccc(OP(=O)(Oc2ccc(C)cc2C)Oc2ccc(C)cc2C)c(C)c1	inactive	
Cc1cc(C)cc(C)c1	inactive	
CC(C)CC(C)(c1ccc(O)cc1)c1ccc(O)cc1		11.1 µM (active)
O=C(O)C1(c2ccc3c(c2)OC[C@H](Cc2ccc(-c4ccccc4)cc2)[C@H]3O)CCCC1	inactive	
Cc1ccccc1OP(=O)(Oc1ccccc1)Oc1ccccc1	inactive	
Cc1cccc(OP(=O)(Oc2cccc(C)c2)Oc2cccc(C)c2)c1	inactive	
OC[P+](CO)(CO)CO	inactive	
CC(C=O)Cc1ccc2c(c1)OCO2 (stereo not given)	inactive	
Nc1ccc(Br)cc1	inactive	
O=C(O)COc1cc(Cl)c(Cl)cc1Cl	inactive	
CNC(=O)N(C)c1nc2ccccc2s1	inactive	
Cl[C@H]1OCCO[C@@H]1Cl	inactive	
C=CC(=O)OCC(COC(=O)C=C)(COC(=O)C=C)COC(=O)C=C		8.6 µM (active)
Clc1cc(C(Cl)(Cl)Cl)cnc1Cl		8.55 µM (active)
